Our source for the Percent Effect values is ChEMBL document CHEMBL3988442, “University of Dundee, Small-Polar-MMV Screening Library” (2021).

Parameters in all cases: scale not given: direction of the effect not stated beside the values
For assay [1], the target named is Protein translocase subunit SecA (Escherichia coli (strain K12)) (UniProt P10408). Briefly: Assay to Identify E. coli SecA ATPase Inhibitors. The class given is functional. Conditions: 30 µM.
The target in assay [2] is T1, Ubiquitin-activating enzyme e1, putative (Leishmania donovani (strain BPK282A1)) (UniProt E9BSI1).
T1 sequence (whole entry): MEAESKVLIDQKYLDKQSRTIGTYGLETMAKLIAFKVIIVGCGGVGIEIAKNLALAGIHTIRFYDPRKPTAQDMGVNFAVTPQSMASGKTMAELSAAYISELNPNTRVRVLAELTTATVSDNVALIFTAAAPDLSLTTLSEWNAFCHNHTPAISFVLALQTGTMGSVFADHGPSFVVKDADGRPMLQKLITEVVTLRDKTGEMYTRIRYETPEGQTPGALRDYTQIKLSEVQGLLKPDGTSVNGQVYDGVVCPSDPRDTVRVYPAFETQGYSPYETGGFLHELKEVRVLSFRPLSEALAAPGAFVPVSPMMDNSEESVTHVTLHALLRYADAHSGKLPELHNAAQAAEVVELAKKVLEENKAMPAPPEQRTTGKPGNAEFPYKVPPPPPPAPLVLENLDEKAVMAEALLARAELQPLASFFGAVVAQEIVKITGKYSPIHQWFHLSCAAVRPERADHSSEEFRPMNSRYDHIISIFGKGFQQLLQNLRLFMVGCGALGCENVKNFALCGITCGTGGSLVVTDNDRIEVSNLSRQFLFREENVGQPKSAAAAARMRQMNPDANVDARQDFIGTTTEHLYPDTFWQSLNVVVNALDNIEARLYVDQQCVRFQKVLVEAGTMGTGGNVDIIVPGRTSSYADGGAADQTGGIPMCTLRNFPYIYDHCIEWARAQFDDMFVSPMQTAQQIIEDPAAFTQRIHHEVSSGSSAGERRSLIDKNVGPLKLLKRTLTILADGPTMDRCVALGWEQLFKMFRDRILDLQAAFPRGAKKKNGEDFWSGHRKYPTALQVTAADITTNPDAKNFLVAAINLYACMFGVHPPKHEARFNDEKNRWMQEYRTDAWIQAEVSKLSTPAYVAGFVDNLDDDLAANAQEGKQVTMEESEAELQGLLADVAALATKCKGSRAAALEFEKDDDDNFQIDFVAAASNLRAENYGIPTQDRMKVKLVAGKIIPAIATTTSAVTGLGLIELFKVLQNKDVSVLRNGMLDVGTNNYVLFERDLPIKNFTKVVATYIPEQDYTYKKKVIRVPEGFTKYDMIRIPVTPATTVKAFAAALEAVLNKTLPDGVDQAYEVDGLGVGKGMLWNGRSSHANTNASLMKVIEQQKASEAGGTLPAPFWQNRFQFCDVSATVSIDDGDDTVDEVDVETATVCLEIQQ
The assay can be described thus: Leishmania donovani Ubiquitin Activating Enzyme (LdE1). Format: functional. Conditions: 30 µM.

Assay [3] addresses Sialic acid-binding Ig-like lectin 9 (Homo sapiens) (UniProt Q9Y336). Briefly: Hs-Siglec9 ALPHAscreen SOP 20170721. Conditions: 10 µM. On the technique in general: Alpha assays give light when donor and acceptor beads are brought close together.
The next assay concerns Trypanosoma cruzi. Briefly: Trypanosoma cruzi phosphomannomutase and mannose-1-phosphate guanylyltransferase assay. Format: functional. Conditions: 10 µM.
Assay [4] concerns the target T2, Arginase-2, mitochondrial (Homo sapiens) (UniProt P78540).
T2 sequence (whole entry): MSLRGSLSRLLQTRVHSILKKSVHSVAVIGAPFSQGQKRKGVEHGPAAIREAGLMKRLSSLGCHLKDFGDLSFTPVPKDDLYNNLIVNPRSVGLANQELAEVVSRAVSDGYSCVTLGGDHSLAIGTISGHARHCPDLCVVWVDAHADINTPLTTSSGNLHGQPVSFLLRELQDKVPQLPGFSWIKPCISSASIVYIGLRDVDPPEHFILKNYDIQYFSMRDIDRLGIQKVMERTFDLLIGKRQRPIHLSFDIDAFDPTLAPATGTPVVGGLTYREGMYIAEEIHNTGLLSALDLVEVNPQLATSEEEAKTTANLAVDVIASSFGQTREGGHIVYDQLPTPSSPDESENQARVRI
Briefly: in vitro enzyme assay to detect the production of urea directly proportional to the activity of Arginase II. Also: in the data most compounds retested in dose-response had high values. Format: functional. Conditions: 33.3 µM.

Assay [5] deals with T3, Proteasome subunit beta (Trypanosoma cruzi) (UniProt O96673).
T3 sequence (whole entry): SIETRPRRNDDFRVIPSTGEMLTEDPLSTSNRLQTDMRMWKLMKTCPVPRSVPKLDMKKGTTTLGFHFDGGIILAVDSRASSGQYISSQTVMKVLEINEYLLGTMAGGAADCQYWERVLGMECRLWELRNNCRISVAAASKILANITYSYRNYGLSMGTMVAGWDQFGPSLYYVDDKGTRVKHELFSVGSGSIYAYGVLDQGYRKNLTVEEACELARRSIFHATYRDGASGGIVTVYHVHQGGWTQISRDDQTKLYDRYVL
The assay can be described thus: Trypanosoma cruzi proteasome chymotrypsin-like activity (TcProtChymo) assay. Also: in the data most compounds retested in dose-response had high values. Format: functional. Conditions: 9.37 µM.

For a further assay, the species on record is Homo sapiens. The assay can be described thus: To identify inhibition of the IFN signalling (Jak-Stat) pathway via expression of an eGFP reporter gene under the control of an IFN-stimulated response element (ISRE) containing MxA promoter. Conditions: 30 µM. Format: functional. A general note: In a reporter assay the amount or activity of a reporter protein is the signal.

Assay [6] deals with T4, Tyrosyl-tRNA synthetase, putative (Trypanosoma cruzi (strain CL Brener)) (UniProt Q4DSP6).
T4 sequence (whole entry): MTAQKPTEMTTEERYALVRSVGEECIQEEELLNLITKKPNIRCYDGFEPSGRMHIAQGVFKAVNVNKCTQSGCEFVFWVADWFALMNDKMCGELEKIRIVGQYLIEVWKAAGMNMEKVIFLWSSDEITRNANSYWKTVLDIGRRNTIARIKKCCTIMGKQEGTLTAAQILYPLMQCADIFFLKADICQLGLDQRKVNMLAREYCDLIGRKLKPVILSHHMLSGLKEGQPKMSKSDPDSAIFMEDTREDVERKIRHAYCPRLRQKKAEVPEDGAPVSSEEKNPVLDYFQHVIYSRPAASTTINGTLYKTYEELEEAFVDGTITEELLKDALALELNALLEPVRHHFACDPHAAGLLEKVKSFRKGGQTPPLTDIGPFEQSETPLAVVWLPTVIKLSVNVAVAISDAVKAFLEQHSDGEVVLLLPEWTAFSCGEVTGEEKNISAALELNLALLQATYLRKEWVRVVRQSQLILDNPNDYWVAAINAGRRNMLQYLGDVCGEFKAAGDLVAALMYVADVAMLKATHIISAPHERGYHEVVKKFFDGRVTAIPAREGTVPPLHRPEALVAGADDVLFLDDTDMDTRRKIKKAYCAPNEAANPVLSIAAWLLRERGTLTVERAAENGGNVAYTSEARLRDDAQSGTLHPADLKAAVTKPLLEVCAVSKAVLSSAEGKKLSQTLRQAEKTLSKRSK
Briefly: Trypanosoma cruzi tyrosyl tRNA synthetase (TcYRS) _High Tyrosine SOP. Also: in the data most compounds retested in dose-response had high values. Format: functional. Conditions: 30 µM.

The target in assay [7] is T4, Tyrosyl-tRNA synthetase, putative (Trypanosoma cruzi (strain CL Brener)). Briefly: Trypanosoma cruzi tyrosyl tRNA synthetase (TcYRS) SOP. The class given is functional. Conditions: 30 µM.
In assay [8] the target is Chromo domain-containing protein 1 (Saccharomyces cerevisiae (strain ATCC 204508 / S288c) (Baker's yeast)) (UniProt P32657). The assay can be described thus: ScCHD-1 Enzyme Inhibition Assay. Also: in the data most compounds retested in dose-response had high values. The class given is functional. Conditions: 30 µM.

For part of these data: Results with a measured potency or affinity are listed apart.

Sialic acid-binding Ig-like lectin 9 (Homo sapiens), sequence (Q9Y336 whole entry): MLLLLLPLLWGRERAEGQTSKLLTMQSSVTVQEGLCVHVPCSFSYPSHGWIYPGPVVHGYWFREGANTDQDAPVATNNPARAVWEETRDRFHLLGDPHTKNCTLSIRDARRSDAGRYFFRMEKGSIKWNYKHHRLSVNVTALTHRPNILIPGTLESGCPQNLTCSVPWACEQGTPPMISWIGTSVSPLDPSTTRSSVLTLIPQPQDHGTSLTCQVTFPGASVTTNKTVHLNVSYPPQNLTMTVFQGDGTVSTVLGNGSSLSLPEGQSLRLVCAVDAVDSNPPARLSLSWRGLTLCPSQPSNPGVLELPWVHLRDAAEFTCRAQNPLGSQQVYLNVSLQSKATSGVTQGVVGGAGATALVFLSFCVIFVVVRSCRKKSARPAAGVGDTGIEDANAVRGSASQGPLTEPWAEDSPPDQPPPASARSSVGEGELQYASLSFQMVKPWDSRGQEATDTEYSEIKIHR
Protein translocase subunit SecA (Escherichia coli (strain K12)), sequence (P10408 whole entry): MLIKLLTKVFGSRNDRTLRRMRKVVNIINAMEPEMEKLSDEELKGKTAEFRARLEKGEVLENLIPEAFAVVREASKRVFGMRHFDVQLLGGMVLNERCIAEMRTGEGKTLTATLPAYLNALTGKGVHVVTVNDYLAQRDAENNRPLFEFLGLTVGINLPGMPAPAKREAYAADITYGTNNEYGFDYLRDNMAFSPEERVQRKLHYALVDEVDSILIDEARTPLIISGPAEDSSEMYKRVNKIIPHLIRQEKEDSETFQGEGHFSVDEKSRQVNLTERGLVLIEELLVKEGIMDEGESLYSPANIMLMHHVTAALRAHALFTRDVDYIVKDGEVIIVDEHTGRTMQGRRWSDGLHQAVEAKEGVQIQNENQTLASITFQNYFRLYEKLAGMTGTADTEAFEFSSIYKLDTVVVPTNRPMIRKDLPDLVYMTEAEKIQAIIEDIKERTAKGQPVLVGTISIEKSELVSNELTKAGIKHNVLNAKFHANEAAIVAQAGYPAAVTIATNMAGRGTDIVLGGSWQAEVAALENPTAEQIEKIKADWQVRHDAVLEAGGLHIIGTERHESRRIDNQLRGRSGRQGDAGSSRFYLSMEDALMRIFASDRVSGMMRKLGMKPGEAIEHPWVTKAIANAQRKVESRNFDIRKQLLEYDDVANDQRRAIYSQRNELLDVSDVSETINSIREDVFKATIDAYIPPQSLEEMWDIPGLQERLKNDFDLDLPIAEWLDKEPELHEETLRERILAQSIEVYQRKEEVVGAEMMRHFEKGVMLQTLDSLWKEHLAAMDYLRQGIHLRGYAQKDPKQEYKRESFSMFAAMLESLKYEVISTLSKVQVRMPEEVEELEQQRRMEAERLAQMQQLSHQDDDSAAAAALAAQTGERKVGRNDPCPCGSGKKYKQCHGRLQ
Chromo domain-containing protein 1 (Saccharomyces cerevisiae (strain ATCC 204508 / S288c) (Baker's yeast)), sequence (P32657 whole entry, the tested form may be a part): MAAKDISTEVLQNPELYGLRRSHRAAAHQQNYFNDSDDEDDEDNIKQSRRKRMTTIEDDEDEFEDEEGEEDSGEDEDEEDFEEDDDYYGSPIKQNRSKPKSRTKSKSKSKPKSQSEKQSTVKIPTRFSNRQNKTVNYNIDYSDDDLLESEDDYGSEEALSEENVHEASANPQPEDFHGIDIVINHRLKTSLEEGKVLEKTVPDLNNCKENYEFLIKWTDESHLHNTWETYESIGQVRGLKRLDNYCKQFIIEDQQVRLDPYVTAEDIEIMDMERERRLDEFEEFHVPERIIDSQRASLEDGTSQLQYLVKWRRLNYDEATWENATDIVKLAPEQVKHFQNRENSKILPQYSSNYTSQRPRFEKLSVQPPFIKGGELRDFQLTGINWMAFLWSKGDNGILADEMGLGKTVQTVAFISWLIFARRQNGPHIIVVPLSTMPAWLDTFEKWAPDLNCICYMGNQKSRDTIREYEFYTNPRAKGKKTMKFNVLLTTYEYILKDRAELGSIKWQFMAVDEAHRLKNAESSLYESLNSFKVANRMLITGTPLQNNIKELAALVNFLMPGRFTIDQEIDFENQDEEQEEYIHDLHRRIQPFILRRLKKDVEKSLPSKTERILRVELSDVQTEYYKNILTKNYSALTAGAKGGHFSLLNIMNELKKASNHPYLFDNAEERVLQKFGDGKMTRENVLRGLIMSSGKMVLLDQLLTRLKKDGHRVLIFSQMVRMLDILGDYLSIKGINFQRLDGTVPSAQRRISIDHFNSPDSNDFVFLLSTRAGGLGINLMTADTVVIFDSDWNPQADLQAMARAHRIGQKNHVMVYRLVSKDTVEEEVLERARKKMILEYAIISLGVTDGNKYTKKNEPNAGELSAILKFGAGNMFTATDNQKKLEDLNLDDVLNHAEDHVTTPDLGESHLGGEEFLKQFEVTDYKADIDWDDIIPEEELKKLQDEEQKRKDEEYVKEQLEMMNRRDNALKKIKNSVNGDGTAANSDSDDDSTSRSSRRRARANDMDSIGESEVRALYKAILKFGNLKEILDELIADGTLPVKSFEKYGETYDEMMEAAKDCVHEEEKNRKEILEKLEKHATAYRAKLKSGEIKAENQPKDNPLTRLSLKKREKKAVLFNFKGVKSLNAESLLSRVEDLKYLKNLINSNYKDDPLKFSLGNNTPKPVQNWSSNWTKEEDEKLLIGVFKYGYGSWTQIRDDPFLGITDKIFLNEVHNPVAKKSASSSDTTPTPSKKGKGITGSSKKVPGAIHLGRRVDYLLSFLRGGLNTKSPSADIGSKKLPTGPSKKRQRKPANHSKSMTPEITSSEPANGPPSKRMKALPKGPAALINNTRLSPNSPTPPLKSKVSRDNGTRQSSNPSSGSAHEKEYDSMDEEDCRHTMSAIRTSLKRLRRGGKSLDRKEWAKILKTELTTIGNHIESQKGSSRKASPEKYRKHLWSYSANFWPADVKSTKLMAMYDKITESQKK

Take `Cc1cc(-c2ccc(C(=O)O)cc2)nc(C2CCCN(C(C)C)C2)n1` (stereo not given): the Percent Effect was -0.51% in [1]; 12% in assay [2]; 1.15% in assay [3]; 1.77% in the assay with Trypanosoma cruzi; 0.885% in assay [4]; 6.08% in assay [5]. Also, the Percent Effect is 4.86% in the assay filed under Homo sapiens, 6.35% in assay [6], 17.5% in assay [7] and -24.7% in [8].
On to `Cn1c(Cn2cccn2)nnc1C1CCCN(c2ccncc2F)C1` (stereo not given), for which the Percent Effect in assay [1] was -3.83%; in assay [2], 10.8%; in assay [3], 2.04%; in the assay with Trypanosoma cruzi, -2.62%; in assay [4] it was 0.35%; in [5] it was 12%. Moreover, the Percent Effect in the assay listed under Homo sapiens stood at 27.1%; in assay [6], 2.66%; in [7], 12.2%; in assay [8], 0.18%.
On to `CC(C)c1nc(CN2CCCN(Cc3nnc(C4CC4)o3)CC2)no1`, for which the Percent Effect was -2.61% in assay [1]; 8% in [2]; -2.85% in [3]; -0.602% with Trypanosoma cruzi; 4.43% in assay [4]; 17.2% in [5]. Moreover, the Percent Effect is 14.1% in the assay listed under Homo sapiens, 3.68% in assay [6], 7.69% in assay [7] and -9.7% in [8].
As to `CC(C)c1nnc2n1CCN(C(=O)c1ccnc(N(C)C)c1)C2`, the Percent Effect in assay [1] is -5.81%; in assay [2] it was 10.7%; in [3], 7.33%; in the assay with Trypanosoma cruzi, 0%; in assay [4] it was -5.76%; in [5] it was 16.9%. For the same molecule, the Percent Effect was -3.26% in the assay listed under Homo sapiens, 3.68% in assay [6], 10.3% in [7] and -12.4% in [8].
`Cc1nc(CNC(=O)NCC(O)c2ccc(F)cc2F)cs1` (stereo not given): the Percent Effect is 0.239% in assay [1]; 13.3% in [2]; -2.61% in [3]; -4.62% in the assay on Trypanosoma cruzi; 2.22% in assay [4]; 9.75% in assay [5]. For the same molecule, the Percent Effect is -4.09% in the assay listed under Homo sapiens, 8.95% in assay [6], 15.4% in assay [7] and -9.8% in assay [8].
Take `O=C(c1ccc(OCC2CC2)nc1)N1CCCC(n2ccnc2)C1` (stereo not given): the Percent Effect is -2.4% in [1]; 12.8% in assay [2]; -6.85% in assay [3]; 2.72% in the assay on Trypanosoma cruzi; 6.97% in assay [4]; 9.64% in assay [5]. Besides, the Percent Effect was 5.6% in the assay filed under Homo sapiens, 8.13% in assay [6], 22.9% in assay [7] and -4.73% in assay [8].
Consider `CCOCC1CN(Cc2cnn(C)c2)Cc2ncn(CC3CC3)c21` (stereo not given), for which the Percent Effect was -6.63% in [1]; -1.3% in assay [2]; 9.29% in [3]; -1.66% with Trypanosoma cruzi; -3.64% in assay [4]; 2.21% in assay [5]. Also, the Percent Effect was 10.9% in the assay listed under Homo sapiens, 1.58% in assay [6], -5.13% in assay [7] and 0.231% in [8].
As for `Cc1cnc(CN(C)C2CCN(Cc3nc4ccccc4n3C)C2)o1` (stereo not given), the Percent Effect is -2.3% in assay [1]; 16% in assay [2]; -6.81% in assay [3]; 3.21% in the assay with Trypanosoma cruzi; -4.43% in [4]; 22.6% in [5]. Further, the Percent Effect is -0.979% in the assay listed under Homo sapiens, 14.2% in assay [6], 17.9% in assay [7] and -12.5% in assay [8].
As for `Cc1nc[nH]c1CN1CCN(C(=O)c2cccs2)[C@H]2CS(=O)(=O)C[C@H]21`, the Percent Effect in assay [1] was -6.02%; in assay [2] it was 2.7%; in assay [3] it was 2.06%; in the assay on Trypanosoma cruzi, -2.81%; in assay [4], 3.85%; in assay [5] it was 4.62%. For the same molecule, the Percent Effect is 5.03% in the assay filed under Homo sapiens, 4.79% in [6], 14.6% in [7] and -2.09% in assay [8].
For the molecule `CCSCCC(=O)NS(=O)(=O)c1ccc2c(c1)OCCO2`, the Percent Effect is -2% in assay [1]; 10.3% in [2]; -9.92% in assay [3]; -1.97% in the assay with Trypanosoma cruzi; 1.23% in [4]; 4.69% in assay [5]. Moreover, the Percent Effect in the assay filed under Homo sapiens was 9.19%; in assay [6], 2.39%; in [7], 10.8%; in [8] it was -1.85%.
On to `CS(=O)(=O)NCc1cc2n(n1)CCCN(Cc1cccc(C#N)c1)C2`, for which the Percent Effect was -4.38% in assay [1]; 8.11% in assay [2]; 22.8% in assay [3]; 7.47% with Trypanosoma cruzi; 10.8% in [4]; 13% in assay [5]. The Percent Effect was 18.6% in the assay listed under Homo sapiens, 7.98% in assay [6], 19.5% in [7] and 88% in assay [8].
Regarding `Cn1ccc(CN2CCC(NC(=O)Cc3ccccc3)CC2)cc1=O`, the Percent Effect was -2.78% in assay [1]; 5.13% in assay [2]; -5.06% in assay [3]; 6.85% with Trypanosoma cruzi; 2.87% in [4]; 6.74% in assay [5]. Moreover, the Percent Effect in the assay listed under Homo sapiens is -7.1%; in [6], 7.18%; in assay [7] it was 13.2%; in assay [8], -3.86%.
